FECH inh – blocks human mitochondrial ferrochelatase activity. purified FECH, Ni-mesoporphyrin absorbance 550 nm. calls only at 10 µM (by protocol). actives 3.3% (n = 20,000). AID 1671448;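 active = enzyme reaction rate more than 3 SD below the solvent-only control wells on the same plate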;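 note: lower slope than DMSO wells means FECH inhibition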
Target sequence (P22830 whole entry, looked up): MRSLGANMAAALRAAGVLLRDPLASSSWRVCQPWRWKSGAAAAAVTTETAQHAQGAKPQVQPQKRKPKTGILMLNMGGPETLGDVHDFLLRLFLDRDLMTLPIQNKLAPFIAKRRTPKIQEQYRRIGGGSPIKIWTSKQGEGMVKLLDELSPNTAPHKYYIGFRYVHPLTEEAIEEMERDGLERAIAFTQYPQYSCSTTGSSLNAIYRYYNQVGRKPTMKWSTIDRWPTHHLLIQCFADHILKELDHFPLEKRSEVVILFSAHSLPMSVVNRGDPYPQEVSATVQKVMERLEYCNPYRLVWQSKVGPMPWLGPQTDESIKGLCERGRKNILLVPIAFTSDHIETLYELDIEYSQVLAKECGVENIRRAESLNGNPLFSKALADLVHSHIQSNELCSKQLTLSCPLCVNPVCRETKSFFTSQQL
Large screens that a line does not name were inactive. The sample as a whole holds a higher share of hits than the screen did.

COc1cccc(C(=O)Nc2cc(N3CCCS3(=O)=O)ccc2C)c1OC	none
Cc1cccc(NC(=O)CC(=O)NC[C@@H]2CCCO2)c1C	none
CCN(CC)C(=O)c1ccccc1NC(=O)CN1c2ccc(F)cc2-c2ccccc2S1(=O)=O	FECH inh active
Cc1noc(C)c1C(=O)N1CC[C@@H](c2ccc3ccccc3c2)[C@H](O)C1	none
CC(C)(C)c1ccc(-c2nc3nc(CNc4ccc(Cl)cc4)cc(=O)n3[nH]2)cc1	none
O=C(Nc1ccc2nc(CCc3ccccc3)[nH]c2c1)C1CCN(S(=O)(=O)N2CCOCC2)CC1	none
CN(C)c1nc2ncnc(SCC(=O)Nc3cccc(F)c3)c2s1	none
CCCNC(=O)N1CCC(n2cnc3cccnc32)CC1	none
CCOc1ccc(CNC(=O)CN2C(=O)CN(C)C(=O)c3ccccc32)cc1OC	none
COc1cccc(-n2cc(CNC(=O)C34CNCC3CNC4)cn2)c1 (stereo unspecified)	none
Cn1nc(C(=O)NCc2ccccc2)c2c1CCN(C(=O)c1ccccc1Cl)C2	none
Cc1cccc(N(C)S(=O)(=O)c2ccc3c(c2)CCN3C(=O)CCC(=O)N2CCOCC2)c1	none
Cn1cnc(-c2ccccc2)c1-c1cccc2cnccc12	none
CCC(C(=O)N(Cc1nc2nc(C)cc(C)n2n1)c1cccc(C)c1)c1ccccc1 (stereo unspecified)	none
CCn1c(=O)n(Cc2ccncc2)c(=O)c2cnc(-c3ccc(OC)cc3)nc21	FECH inh active
COc1cccc(-c2cc(N3CCN(S(=O)(=O)c4ccc(OC)c(Cl)c4)CC3)ncn2)c1	none
Cc1nc2nc(C)c(NC(=O)Nc3ccc4c(c3)OCCO4)c(=O)n2[nH]1	none
CCc1c(C)nc2ncnn2c1Sc1ccc(NC(=O)NCCc2ccccc2)cc1	FECH inh active
O=S(=O)(c1ccc(F)c(F)c1)N1CCC(n2cnc3cccnc32)CC1	none
CC(C)(C)c1ccc(-c2nc3nc(CN4CCN(c5ccc(F)cc5)CC4)cc(=O)n3[nH]2)cc1	none
Cc1ccc(NC(=O)CSCc2nc(-c3ccccc3)no2)cc1	none
COc1ccc(OC)c(S(=O)(=O)N2CCN(c3cc(-c4ccc(F)cc4)ncn3)CC2)c1	none
COc1cccc(-c2cc(N3CCN(S(=O)(=O)c4cc(Cl)ccc4OC)CC3)ncn2)c1	none
Cc1ccc(Cl)cc1NCc1cc(=O)n2[nH]c(NCc3ccc(F)cc3)nc2n1	none
CN(C)Cc1ccc(C2CCCN2c2nc(CCN)nc3ccccc23)cc1 (stereo unspecified)	none
Cc1ccc(NC(=O)CN2C(=O)CCc3cc(S(=O)(=O)N4CCCC4)ccc32)nc1	none
Cc1cccc(C(=O)Nc2ccccc2Sc2c(C)c(C)nc3ncnn23)c1	FECH inh active
CCOC(=O)CCc1c(C)nc2nc(CNc3ccccc3Cl)[nH]n2c1=O	none
CCc1c(C)nc2ncnn2c1Sc1ccc(NC(=O)Nc2ccccc2F)cc1	none
COc1cccc(Cn2c(=O)c3cnc(-c4ccc(C)cc4)nc3n(C)c2=O)c1	none
COc1ccc(-n2ccnc2-c2nccn2CCn2cccn2)cc1	none
CCn1c(=O)n(Cc2ccccc2Cl)c(=O)c2cnc(-c3ccc(OC)cc3)nc21	none
CCOC(=O)C1CCN(S(=O)(=O)c2cc3c(cc2Cl)NC(=O)CO3)CC1	none
CCn1cc(CNC(=O)C2(c3ccc(F)cc3)CCOCC2)cn1	none
O=C(c1cccs1)N1CC[C@@H](c2ccc3ccccc3c2)[C@H](O)C1	FECH inh active
CCOc1ccccc1NC(=O)CN1c2ccc(C(C)C)cc2-c2ccccc2S1(=O)=O	FECH inh active
Cc1ccc(N(Cc2nc3nc(C)cc(C)n3n2)C(=O)Cc2ccc(Cl)cc2)cc1	FECH inh active
CCn1c(=O)n(Cc2cccc(OC)c2)c(=O)c2cnc(-c3ccc(Cl)cc3)nc21	none
CCN(CC)c1ncc(NS(=O)(=O)c2ccc(Br)cc2)cc1C(=O)O	none
COc1cccc(NC(=O)N2CCC(n3cnc4cccnc43)CC2)c1	FECH inh active
CC(C)c1nc(CCN(C)C(=O)c2ccc(Cl)cn2)no1	none
CC(=O)N1CCn2nc(C(=O)N3CCCC3c3cc(C(C)C)on3)cc2C1 (stereo unspecified)	none
CSc1ccccc1NC(=O)CN1c2ccc(C(C)C)cc2-c2ccccc2S1(=O)=O	none
CSc1nc(NCC2CCCO2)c(C#N)c(-c2ccc(C)cc2)n1 (stereo unspecified)	none
Cc1cc(NC(=O)CCCc2ccccc2)n(-c2ncnc3c2cnn3-c2cccc(Cl)c2)n1	none
CC(C)c1ccc2c(c1)-c1ccccc1S(=O)(=O)N2CC(=O)Nc1cccc(F)c1	FECH inh active
COc1ccccc1NC(=O)N1CCN(CCn2c(C(F)(F)F)nc3cccnc32)CC1	none
Cc1cccc(-c2cc(N3CCN(C(=O)Nc4ccc(C)c(Cl)c4)CC3)ncn2)c1	none
Cc1cc2c(cc1S(=O)(=O)N1CCCC1C(=O)N1CCc3ccccc31)OCC(=O)N2 (stereo unspecified)	FECH inh active
Cc1cccc(C(=O)N(Cc2nc3nc(C)cc(C)n3n2)c2cccc(C)c2)c1	none
Cc1cc(C)n2nc(CN(c3ccc(F)cc3)S(=O)(=O)c3ccc(Cl)cc3)nc2n1	none
CCCN(c1nc2nc(C)cc(C)n2n1)S(=O)(=O)c1ccc(C)cc1	FECH inh active
COc1ccccc1NC(=O)C1CCCN1S(=O)(=O)c1cc2c(cc1C)NC(=O)CO2 (stereo unspecified)	none
Cc1cccc(NCc2cc(=O)n3[nH]c(NCc4ccccc4)nc3n2)c1	none
COc1ccc(C)cc1NC(=O)CN1c2ccc(Br)cc2-c2ccccc2S1(=O)=O	FECH inh active
CC(=O)Nc1nc2n(n1)C(c1c(F)cccc1Cl)C=C(c1ccc(C)cc1)N2 (stereo unspecified)	none
Cc1nc2nc(-c3ccccc3)nn2c(Sc2ccccc2NC(=O)c2c(F)cccc2F)c1C	none
Fc1ccc(Nc2nc(N3CCOCC3)nc3c2cnn3-c2ccccc2)cc1	none
Cc1cccc(NC(=O)CN2CCN(Cc3ccc(F)cc3)S2(=O)=O)c1	none
CCc1cc(Sc2ccc(NC(=O)Cc3ccc(Cl)cc3)cc2)n2ncnc2n1	none
CC1CCN(c2ccc(NC(=O)CN3C(=O)c4ccccc4S3(=O)=O)cc2Cl)CC1	none
Cc1cccc(NCc2cc(=O)n3[nH]c(-c4ccccc4C)nc3n2)c1	FECH inh active
N[C@@H](C(=O)N1CCn2nc(-c3nc4ccccc4[nH]3)cc2C1)c1ccccc1	none
O=C(CCCn1cccn1)NC1CC(=O)N(Cc2cccc3ccccc23)C1 (stereo unspecified)	none
Cc1cc(-c2c(-c3ccccc3)ncn2CCCO)cc(C)c1O	none
COc1ccccc1-c1nc(Cn2c(=O)c3cnc(-c4cccnc4)nc3n(C)c2=O)c(C)o1	none
Cc1cc(N(C)C)nc(Nc2ccc(NC(=O)c3cccc(Br)c3)cc2)n1	none
COc1ccc(N2C(=O)CCS2(=O)=O)cc1S(=O)(=O)Nc1ccc(C)c(Cl)c1	none
CC1(C)CC(NC(=O)c2nc[nH]c2C(=O)NC2CCCCC2)CC(C)(C)N1	none
CC(C)NC(=O)CN1c2ccc(Br)cc2-c2ccccc2S1(=O)=O	FECH inh active
Cc1cccc(N(Cc2nc3nc(C)cc(C)n3n2)C(=O)c2ccccc2C)c1	FECH inh active
Cc1nc(C2CCNCC2)cc(N2CCc3c([nH]c4ccccc34)C2)n1	none
CC(C)(C)c1ccc(-c2nc3nc(CNc4ccc(Br)cc4)cc(=O)n3[nH]2)cc1	none
CCCc1cc(=O)n2[nH]c(CNc3cc(Cl)ccc3C)nc2n1	FECH inh active
CCCCc1cn(C2CCN(C(=O)C3CC(=O)N(C(C)(C)C)C3)CC2)nn1 (stereo unspecified)	none
CCCc1cc(=O)n2[nH]c(CNc3cccc(C)c3C)nc2n1	FECH inh active
COc1cc(NC(=O)CN(Cc2cnn(C)c2)C2CC2)ccc1Cl	none
O=C(CCn1cnc2onc(-c3cc(F)cc(F)c3)c2c1=O)NCc1cccc(F)c1	none
Cc1ccc(CNC(=O)CN2CCN(Cc3ccc(Cl)cc3)S2(=O)=O)cc1	none

Assay outcomes (PubChem)
